High-throughput results (PubChem BioAssay)
VACV mCherry inh: vaccinia inhibition (mCherry reporter); 0.63% of 310,000 active; Potency, µM (top dose mostly 36.5 µM), usual class: inhibitors; Vaccinia virus mCherry reporter infection, fluorescence; calls by dose curve; tested in A549 cells; also: nearly all actives have a fitted effect of over 35% in size
HCV inh: inhibitors of hepatitis C virus infection; Huh7.5.1 HCVcc-Cre infection, luciferase reporter, 44 h; Potency, µM (doses to about 41.8 µM), usual class: inhibitors; 3.4% of 340,000 active; AID 651820; active = well fitted inhibition curve with a large enough effect; inconclusive = small, poorly fitted or top-dose-only effect, or another doubt; inactive = no such curve, though single readings can be large or run the other way
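A cell-based infection assay in which seeded cells (1,000 per well) receive test compound after 4 h, are inoculated with HCVcc-Cre at approximately 0.5 moi, and are incubated 44 h before luminescence detection.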
Vaccinia Venus: vaccinia inhibition (Venus reporter). Vaccinia virus Venus reporter expression, fluorescence. Potency, µM (titrated, usually from 36.5 µM), most hits filed as inhibitors. 0.46% of 330,000 active. AID 720580; calls by dose curve; tested in A549 cells; also: nearly all actives have a fitted effect of over 30% in size
Marburg entry inh: Marburg virus entry inhibition; Marburg virus pseudotyped entry inhibition, cell reporter; AID 540276; 1.8% of 300,000 active; Potency, µM (titrated, usually from 37.8 µM), most hits filed as inhibitors; calls by dose curve; tested in HEK293 cells
LASV entry inh: inhibitors of Lassa virus binding or cell entry. Lassa virus pseudotype entry inhibition, cell reporter. Potency, µM (highest dose often 37.9 µM), usual class: inhibitors. 1.2% of 300,000 active; calls by dose curve; tested in HEK293 cells; also: nearly all actives have a fitted effect of over 50% in size
HCMV antiviral: inhibitors of human cytomegalovirus; HFF cells, HCMV-luciferase reporter, 72 h; hits give low values; activity change, negative = inhibition, % at 57.5 µM; 4.5% of 410,000 active; AID 1259415; in the data active = activity change below about -60%; inconclusive = no clear call, values can overlap the other calls; inactive = above about -39%
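Two-dose cell screen: HFF monolayers treated with compounds and infected with luciferase-expressing HCMV at 1 PFU/cell, 72 h at 37C, then lysed for luciferase measurement.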
Numbers stand for hits; – = inactive; ? = inconclusive; · = no result shown; + = active, no number; [ ] = remark or other dose. In the library only some 7.8% were active in any assay of this set; here they are far more common.

SMILES | VACV mCherry inh | HCV inh | Vaccinia Venus | Marburg entry inh | LASV entry inh | HCMV antiviral
O=C(N/N=C\c1c(O)ccc2ccccc12)c1ccc(Cn2cccn2)o1 | 4.5µM | ? | ? | 5.8µM | 13µM | -99
CC(C)c1ccc(/C=C(\C#N)c2nc(-c3ccc(O)cc3)cs2)cc1 | – | · | ? | · | – | -87
Cc1ccc(N)c(C)c1 | – | – | – | · | · | –
COc1ccc(C(=O)C(CN2CCCC2)c2ccccc2)cc1 (configuration not stated) | 11µM | ? | ? | ? | ? | -95
O=C(NCCN1CCOCC1)c1cc(Sc2ccccc2Cl)nc2ccccc12 | · | ? | · | – | – | -60.9
Cc1ccc(CN2C(=O)C(O)(CC(=O)c3ccc(C)cc3)c3ccccc32)cc1 (configuration not stated) | – | · | – | – | ? | ?
Cc1cccn2c(=O)c3cc(C(=O)NCC4CCCO4)c(=N)n(C4CCCCC4)c3nc12 (configuration not stated) | – | ? | – | ? | ? | –
COCCNC(=O)Cn1c(-c2cccs2)cc2cc(Cl)ccc21 | – | · | – | · | – | –
NC(=O)C1CCCN(Cc2ccc3c(c2)CN(Cc2cn[nH]c2-c2ccc(F)cc2)CCO3)C1 (configuration not stated) | – | · | – | · | · | ·
COc1ccc(OC)c(Nc2ccc(Nc3cc(OC)ccc3OC)nn2)c1 | – | ? | – | ? | – | -86
Cc1cc(=O)n(CC(=O)N2CCN(c3ccccc3F)CC2)c2c1c(C)nn2C | –[7.34 µM] | · | –[7.34 µM] | · | – | -60
CCn1ncc(C2=NOC(C(=O)NCc3ccccc3)C2)c1C (configuration not stated) | · | – | · | ? | – | -60
OCC1(CCc2ccccc2)CCN(Cc2cc(Cl)ccc2O)CC1 | – | – | – | – | – | –
COc1cc(CNCCCN2CCOCC2)cc(Br)c1OCc1ccc(Cl)cc1 | · | 1.8µM | · | · | · | -99
O=C(Nc1ccc(-n2ccc(C(F)(F)F)n2)cc1)Nc1cccc(Cl)c1 | · | · | · | · | · | -84
COc1ccc2c(c1)c1c(c(=O)n(-c3ccccc3C)c(=O)n1Cc1cccc(C(F)(F)F)c1)n2C | – | · | – | · | – | –
O=C(COc1ccc(Br)cc1CO)Nc1ccc(F)cc1 | –[1.46 µM] | ? | – | – | – | –
COc1ccc([C@]23Cc4cc(C#N)ccc4[C@H](O2)c2c(cc(C)n(-c4ccccc4)c2=O)O3)cc1 | · | · | · | – | · | ·
COc1cccc(CC(=O)Nc2ccc3nc(N4CCC(C)CC4)cc(C)c3c2)c1 | – | · | – | – | – | –
Cn1ccc2c(N3c4ccccc4CCc4ccccc43)cc3c(c21)C1CCC3C1 (configuration not stated) | – | · | – | · | – | -93
CCOC(=O)/C(C#N)=C/c1cc(C)n(-c2ccc(Br)cc2)c1C | · | · | · | – | · | –
CS(=O)(=O)Nc1cccc(C(=O)CC2(O)C(=O)Nc3ccccc32)c1 (configuration not stated) | · | – | · | – | – | -68
COCC1CCCN(c2nc(CN3CCN(C(=O)c4ccco4)CC3)nc3ccccc23)C1 (configuration not stated) | – | · | – | · | · | ·
CS(=O)(=O)c1sc2nc(-c3cccs3)cc(-c3ccccc3)c2c1N | – | 8.9µM | – | – | – | –
COc1ccc(-c2cc(-c3ccc(O)cc3)nc(N)c2C#N)cc1OC | – | ? | ? | 4.5µM | ? | –
SMILES | VACV mCherry inh | HCV inh | Vaccinia Venus | Marburg entry inh | LASV entry inh | HCMV antiviral
Cc1cccn2c(=O)c3cc(C(=O)NCc4ccco4)c(=N)n(C4CCCC4)c3nc12 | – | 6.3µM | – | ? | – | –
CC(C)CNC(=O)c1ccc(COc2ccc(Cl)cc2Cl)o1 | –[1.46 µM] | 12.6µM | ? | – | 11.2µM | –
CCN1CCN(CCCNC(=O)Cn2nc(C)n3c(cc4c(OC)cccc43)c2=O)CC1 | – | · | – | – | · | –
CCN(CC)CCCn1c(C)cc2c(c1=O)[C@H](c1ccc(OC)c(OC)c1OC)C(C#N)=C(N)O2 | · | · | · | – | · | ·
Cc1ccc(-c2ccc(C(=O)NCc3ccccc3)o2)c2ccccc12 | – | ? | – | – | 6.51µM | –
Cc1cccc(CCNC(=O)CN(c2ccc(C(C)C)cc2)S(=O)(=O)c2c(C)nn(C)c2C)c1 | – | · | – | – | ? | –
CC(=O)N1c2ccccc2C(=O)C1N1CCN(c2cccc(C)c2C)CC1 (configuration not stated) | – | · | – | · | ? | –
COc1ccc(CCNC(=O)C(=O)NCC2OCCN2S(=O)(=O)c2ccc(Br)cc2)cc1OC (configuration not stated) | – | ? | – | ? | ? | –
CCOC(=O)CCN1C(=O)[C@@H]2[C@H]3[C@H](O)[C@H](O)CC(=NNC(=O)OCc4ccc(OC)cc4)[C@H]3CC[C@H]2C1=O | · | · | · | – | 0.17µM | ·
O=C(CNC(=O)C12CC3CC(CC(C3)C1)C2)N1CCN(S(=O)(=O)/C=C/c2ccccc2)CC1 | – | – | – | – | ? | -72
Cc1sc(NC(=S)NC(=O)c2ccccc2)c(C#N)c1C | · | – | · | ? | – | –
Cn1c(SCC(=O)N2c3ccccc3CCc3ccccc32)nnc1-c1cc2ccccc2cc1O | – | ? | ? | ? | – | -65.0
Cc1ccc(S(=O)(=O)NCc2ccncc2)cc1C | – | 2.2µM | – | ? | ? | -68
